According to PubChem BioAssay (NCI):
The panel holds about 83,000 compounds, 20% with a hit somewhere; the sample as a whole holds those more often.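 Note: values are percent growth. 100 is the growth of untreated cells, values between 100 and 0 indicate rising inhibition; between -100 and 0 indicates cell death.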 Activity calls are given as the source filed them. How the source made its calls: active means growth percent below 10; inactive means the rest.

Key:
Assay in all cases: NCI-60 one-dose screen, 48 h (100 = growth as untreated, 0 = no growth, -100 = all killed)
Conditions in all cases: 10 µM unless noted
SK-MEL-2 melanoma = system: SK-MEL-2 melanoma
SN12C renal = system: SN12C renal
UO-31 renal = system: UO-31 renal
TK-10 renal = system: TK-10 renal
ACHN renal = system: ACHN renal
CAKI-1 renal = system: CAKI-1 renal
A498 renal = system: A498 renal
CCRF-CEM leukemia = system: CCRF-CEM leukemia
MOLT-4 leukemia = system: MOLT-4 leukemia
SR leukemia = system: SR leukemia
RPMI-8226 leukemia = system: RPMI-8226 leukemia
OVCAR-8 ovarian = system: OVCAR-8 ovarian
OVCAR-5 ovarian = system: OVCAR-5 ovarian
OVCAR-4 ovarian = system: OVCAR-4 ovarian
SK-OV-3 ovarian = system: SK-OV-3 ovarian
IGROV1 ovarian = system: IGROV1 ovarian
HS 578T breast = system: HS 578T breast
NCI/ADR-RES ovarian = system: NCI/ADR-RES ovarian
EKVX NSCLC = system: EKVX NSCLC

Measured: growth

CCNC(=O)N1CCc2cc(OC)c(OCCc3ccc(OC)cc3)cc2C1c1ccc(Cl)cc1C (stereo not given)
inactive: SK-MEL-2 melanoma 14.7% | SN12C renal 18.6% | UO-31 renal 28.2% | TK-10 renal 54.2% | ACHN renal 23.1% | CAKI-1 renal 23.3% | CCRF-CEM leukemia 38.2% | MOLT-4 leukemia 23.6% | RPMI-8226 leukemia 20% | OVCAR-8 ovarian 27.3% | OVCAR-5 ovarian 32.9% | OVCAR-4 ovarian 51.7% | SK-OV-3 ovarian 54.9% | IGROV1 ovarian 23.4% | NCI/ADR-RES ovarian 13.5%
active: A498 renal -12.8% | SR leukemia 6.29% | HS 578T breast 1.75%

NS(=O)(=O)c1ccc(Nc2cc(-c3ccccc3)nc(SCC(=O)c3ccccc3)n2)cc1
inactive: SK-MEL-2 melanoma 105% | SN12C renal 96% | UO-31 renal 86% | TK-10 renal 129% | ACHN renal 105% | CAKI-1 renal 90% | A498 renal 94.9% | CCRF-CEM leukemia 98.3% | SR leukemia 101% | RPMI-8226 leukemia 93.7% | OVCAR-8 ovarian 99.3% | OVCAR-5 ovarian 104% | OVCAR-4 ovarian 102% | SK-OV-3 ovarian 110% | IGROV1 ovarian 97.4% | HS 578T breast 107% | NCI/ADR-RES ovarian 101%

N#Cc1c(Nc2ccccc2)nn2c(-c3ccc([N+](=O)[O-])cc3)ccnc12
inactive: EKVX NSCLC 99.5% | SN12C renal 104% | UO-31 renal 84% | TK-10 renal 98% | ACHN renal 102% | CAKI-1 renal 91.9% | CCRF-CEM leukemia 104% | SR leukemia 103% | RPMI-8226 leukemia 94.1% | OVCAR-8 ovarian 99.9% | OVCAR-5 ovarian 99.6% | OVCAR-4 ovarian 108% | SK-OV-3 ovarian 111% | IGROV1 ovarian 100% | HS 578T breast 102% | NCI/ADR-RES ovarian 101%

COc1ccc(-n2c(SCc3n[nH]c(=S)o3)nc3ccc(Cl)cc3c2=O)cc1
inactive: EKVX NSCLC 98.7% | SN12C renal 92% | UO-31 renal 93.7% | TK-10 renal 105% | ACHN renal 97% | CAKI-1 renal 85.5% | MOLT-4 leukemia 111% | SR leukemia 103% | RPMI-8226 leukemia 101% | OVCAR-8 ovarian 101% | OVCAR-5 ovarian 89.7% | OVCAR-4 ovarian 99.3% | SK-OV-3 ovarian 97.7% | IGROV1 ovarian 95.8% | NCI/ADR-RES ovarian 99.4%

Cc1ccc(NC(=O)N[C@@H](Cc2cc(F)cc(F)c2)C(=O)NC2C(=O)N3C[C@H](O)C[C@H]3C(=O)N3CCCC[C@H]3C(=O)N[C@@H](CO)C(=O)N3C[C@H](C)C[C@H]3C(=O)O[C@H]2C)c(F)c1 (stereo not given in full)
inactive: EKVX NSCLC 40.7% | SN12C renal 22% | UO-31 renal 90.7% | TK-10 renal 107% | ACHN renal 107% | CAKI-1 renal 82.9% | CCRF-CEM leukemia 35.1% | MOLT-4 leukemia 54.5% | SR leukemia 40.6% | RPMI-8226 leukemia 17.6% | OVCAR-8 ovarian 44.1% | OVCAR-5 ovarian 43.8% | OVCAR-4 ovarian 29.8% | SK-OV-3 ovarian 33.7% | IGROV1 ovarian 60.6% | HS 578T breast 40.1% | NCI/ADR-RES ovarian 107%

Nc1nc(-c2cccc([N+](=O)[O-])c2)c(N=Nc2ccccc2)s1
inactive: SN12C renal 71% | UO-31 renal 62.2% | TK-10 renal 81.7% | ACHN renal 63.2% | CAKI-1 renal 39.3% | CCRF-CEM leukemia 48.4% | MOLT-4 leukemia 50.8% | SR leukemia 56.1% | RPMI-8226 leukemia 52.9% | OVCAR-8 ovarian 58.2% | OVCAR-5 ovarian 79.4% | OVCAR-4 ovarian 59.2% | SK-OV-3 ovarian 62.3% | IGROV1 ovarian 82.5% | HS 578T breast 70.4% | NCI/ADR-RES ovarian 54.9%

Cc1ccc(C(=O)NN2C(=O)/C(=C/C=C/c3ccco3)SC2=S)cc1
inactive: EKVX NSCLC 95.4% | SN12C renal 94.7% | UO-31 renal 88.6% | TK-10 renal 118% | ACHN renal 107% | CAKI-1 renal 91.4% | CCRF-CEM leukemia 103% | MOLT-4 leukemia 40.7% | SR leukemia 84.5% | RPMI-8226 leukemia 102% | OVCAR-8 ovarian 99.7% | OVCAR-5 ovarian 100% | OVCAR-4 ovarian 92.8% | SK-OV-3 ovarian 107% | IGROV1 ovarian 98.4% | HS 578T breast 96.5% | NCI/ADR-RES ovarian 97.5%

COc1ccc(-c2nc3cc(Cl)c(Cl)cc3n2CC(=O)N=Nc2c(O)[nH]c3ccc(OC)cc23)cc1
inactive: SN12C renal 49.7% | UO-31 renal 69.9% | TK-10 renal 97.3% | ACHN renal 43.5% | CAKI-1 renal 59.4% | CCRF-CEM leukemia 61.6% | MOLT-4 leukemia 78.7% | RPMI-8226 leukemia 55.1% | OVCAR-8 ovarian 74.5% | OVCAR-5 ovarian 49.7% | OVCAR-4 ovarian 40.4% | SK-OV-3 ovarian 86.2% | IGROV1 ovarian 29.5% | HS 578T breast 47.7% | NCI/ADR-RES ovarian 30.9%

COc1cccc(C(=O)Nc2cccc(C#Cc3cccc4[nH]nc(N)c34)c2)c1
inactive: EKVX NSCLC 80.9% | SN12C renal 71.6% | UO-31 renal 56.4% | TK-10 renal 96.5% | ACHN renal 51% | CAKI-1 renal 52.4% | CCRF-CEM leukemia 28.5% | RPMI-8226 leukemia 39.2% | OVCAR-8 ovarian 50.4% | OVCAR-5 ovarian 69.2% | OVCAR-4 ovarian 67.8% | SK-OV-3 ovarian 86.7% | HS 578T breast 66.4% | NCI/ADR-RES ovarian 45.5%

N#C/C(=C\c1ccc(-c2ccc(Cl)cc2Cl)o1)c1ccc(F)cc1
inactive: EKVX NSCLC 87.4% | SN12C renal 98.6% | UO-31 renal 81.5% | TK-10 renal 138% | CAKI-1 renal 68.8% | CCRF-CEM leukemia 93.7% | MOLT-4 leukemia 93.8% | SR leukemia 90.5% | RPMI-8226 leukemia 85% | OVCAR-8 ovarian 93.8% | OVCAR-5 ovarian 92.2% | OVCAR-4 ovarian 80.4% | SK-OV-3 ovarian 81.9% | IGROV1 ovarian 86.5% | HS 578T breast 89.9% | NCI/ADR-RES ovarian 93.7%

Cc1cc(C)c2sc(=O)n(Cc3nnc(SCCC(=O)O)o3)c2n1
inactive: EKVX NSCLC 102% | SN12C renal 97.8% | UO-31 renal 91.8% | TK-10 renal 103% | ACHN renal 103% | CAKI-1 renal 89.5% | CCRF-CEM leukemia 56.6% | MOLT-4 leukemia 90.6% | SR leukemia 79.2% | RPMI-8226 leukemia 99.8% | OVCAR-8 ovarian 104% | OVCAR-5 ovarian 99.4% | OVCAR-4 ovarian 108% | SK-OV-3 ovarian 105% | IGROV1 ovarian 102% | NCI/ADR-RES ovarian 102%

C[C@@H]1C[C@H]2C(=O)O[C@@H](C)C(NC(=O)[C@H](Cc3cc(F)cc(F)c3)NC(=O)Nc3ccc(C4CC4)cc3F)C(=O)N3CCC[C@H]3C(=O)N3CCCC[C@H]3C(=O)N[C@@H](CO)C(=O)N2C1 (stereo not given in full)
inactive: EKVX NSCLC 30.2% | SN12C renal 18.7% | UO-31 renal 25.8% | TK-10 renal 52.6% | CAKI-1 renal 18.6% | CCRF-CEM leukemia 31.2% | MOLT-4 leukemia 39.7% | SR leukemia 28.1% | RPMI-8226 leukemia 14.9% | OVCAR-8 ovarian 20.9% | OVCAR-5 ovarian 29.9% | OVCAR-4 ovarian 21.3% | SK-OV-3 ovarian 21% | IGROV1 ovarian 42.2% | HS 578T breast 32.7% | NCI/ADR-RES ovarian 36.1%

Cc1ccc2sc3c(c2c1)OC(N)=C(C#N)C3c1cccc(F)c1 (stereo not given)
active: SR leukemia 9.55% | OVCAR-8 ovarian 4.8% | HS 578T breast 5.7% | NCI/ADR-RES ovarian 5.79%
inactive: EKVX NSCLC 44.6% | SN12C renal 10.4% | UO-31 renal 25.9% | TK-10 renal 36.1% | ACHN renal 20.6% | CAKI-1 renal 16.5% | CCRF-CEM leukemia 16.1% | MOLT-4 leukemia 17.5% | RPMI-8226 leukemia 14.4% | OVCAR-5 ovarian 14.4% | OVCAR-4 ovarian 20.3% | SK-OV-3 ovarian 22.5% | IGROV1 ovarian 18.8%

CCOC(=O)c1c(Nc2ccccc2)nn2c(-c3cccs3)ccnc12
inactive: EKVX NSCLC 88.8% | SN12C renal 91% | UO-31 renal 82.6% | TK-10 renal 107% | ACHN renal 88.3% | CAKI-1 renal 78.8% | CCRF-CEM leukemia 58.8% | MOLT-4 leukemia 74.5% | SR leukemia 63.5% | RPMI-8226 leukemia 66.2% | OVCAR-8 ovarian 92.2% | OVCAR-5 ovarian 90.3% | OVCAR-4 ovarian 91.7% | SK-OV-3 ovarian 83.2% | IGROV1 ovarian 91.3% | HS 578T breast 90.2% | NCI/ADR-RES ovarian 87.4%

O=C1/C(=C/C=C/c2ccco2)SC(=S)N1c1ccccc1
inactive: EKVX NSCLC 81.2% | SN12C renal 79.1% | UO-31 renal 42.9% | TK-10 renal 95.5% | CAKI-1 renal 86.8% | CCRF-CEM leukemia 41.3% | MOLT-4 leukemia 60.2% | SR leukemia 43.8% | RPMI-8226 leukemia 53.6% | OVCAR-8 ovarian 66.4% | OVCAR-5 ovarian 88% | OVCAR-4 ovarian 90.9% | SK-OV-3 ovarian 110% | IGROV1 ovarian 44.3% | HS 578T breast 102% | NCI/ADR-RES ovarian 51.2%

Cc1ccc(N2C(=O)/C(=C/C=C/c3ccco3)SC2=S)cc1
active: MOLT-4 leukemia 9.93%
inactive: EKVX NSCLC 95.4% | SN12C renal 91.4% | UO-31 renal 84% | TK-10 renal 117% | ACHN renal 101% | CAKI-1 renal 90.4% | CCRF-CEM leukemia 61.2% | SR leukemia 56.6% | RPMI-8226 leukemia 75.3% | OVCAR-8 ovarian 99.2% | OVCAR-5 ovarian 103% | OVCAR-4 ovarian 92.4% | SK-OV-3 ovarian 107% | IGROV1 ovarian 103% | HS 578T breast 96.2% | NCI/ADR-RES ovarian 97.6%

COc1cc(OC)c(S(N)(=O)=O)cc1C(=O)/C=C/c1ccc(Cl)cc1
inactive: EKVX NSCLC 29.8% | SN12C renal 16% | ACHN renal 11.6% | CAKI-1 renal 21.5% | OVCAR-5 ovarian 17.2% | OVCAR-4 ovarian 49.9% | SK-OV-3 ovarian 33.6% | HS 578T breast 13.2%
active: UO-31 renal 7.22% | TK-10 renal -5.25% | CCRF-CEM leukemia 1.6% | SR leukemia -19.5% | RPMI-8226 leukemia -5.04% | OVCAR-8 ovarian 3% | IGROV1 ovarian 6.66%

Cc1ccc2sc3c(c2c1)OC(N)=C(C#N)C3c1ccc(Cl)cc1 (stereo not given)
inactive: EKVX NSCLC 70.9% | SN12C renal 93.3% | UO-31 renal 75.9% | TK-10 renal 97.3% | ACHN renal 87.4% | CAKI-1 renal 60.4% | CCRF-CEM leukemia 75.7% | RPMI-8226 leukemia 93.2% | OVCAR-8 ovarian 96.7% | OVCAR-5 ovarian 93.4% | OVCAR-4 ovarian 91.1% | SK-OV-3 ovarian 85.7% | IGROV1 ovarian 65.2% | HS 578T breast 78.3% | NCI/ADR-RES ovarian 76.2%
